Consider eight compounds from PubChem BioAssay (NCI).

Some test systems named below: DU-145 prostate; K-562 leukemia; MALME-3M melanoma; MDA-MB-231 breast; RXF 393 renal; SF-268 CNS; SF-295 CNS; SF-539 CNS; UACC-257 melanoma; M14 melanoma; HCT-15 colon; HT29 colon; SNB-75 CNS; SNB-19 CNS; U251 CNS; PC-3 prostate; SK-MEL-5 melanoma; UACC-62 melanoma; LOX IMVI melanoma; SK-MEL-28 melanoma.
Common to all, as to experiment: NCI-60 one-dose screen, 48 h (100 = growth as untreated, 0 = no growth, -100 = all killed)
Holding throughout (details): 10 µM unless noted

Compounds without any hit were thinned out: in the full panel of roughly 83,000, 20% have a hit.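 Assay: single dose, 48 h. Readout: percent growth (0 = no net growth; negative = cell death). Active: <10.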 Unmarked numbers belong to inactive results. The source made the active and inactive calls.

With `Cn1cc(-c2nn3cc(-c4ccncc4)nc3s2)c2cc(F)ccc21`, the growth is 90.8% with DU-145 prostate; 19.7% with K-562 leukemia; 65.5% in the test with MALME-3M melanoma; 63.3% with MDA-MB-231 breast; 88% in the test on RXF 393 renal; 94.8% in the test with SF-268 CNS. Also, the growth in the test on SF-295 CNS is 96.7%; with SF-539 CNS it was 87%; with UACC-257 melanoma it was 111%; with M14 melanoma it was 93.4%; in the test on HCT-15 colon it was 38.7%; in the test with HT29 colon, 68.8%. Besides, the growth was 65% in the test on SNB-75 CNS; 90.1% in the test on SNB-19 CNS; 98.3% with U251 CNS; 68.3% in the test with PC-3 prostate; 87.6% in the test on SK-MEL-5 melanoma; 75.9% with UACC-62 melanoma. Also, the growth in the test on LOX IMVI melanoma was 10.5%.

On to `CCCN1C=C/C(=C\C(=O)n2ccc3ccccc32)c2ccccc21`, for which the growth is 87.7% in the test with DU-145 prostate; 56.9% in the test on K-562 leukemia; 104% in the test on MALME-3M melanoma; 76.2% with MDA-MB-231 breast; 97.6% with RXF 393 renal; 96.4% in the test on SF-268 CNS. Also, the growth is 83.1% in the test with SF-295 CNS; 88.2% in the test on SF-539 CNS; 102% in the test on UACC-257 melanoma; 95.4% in the test on M14 melanoma; 80.3% in the test with HCT-15 colon; 74.7% in the test on HT29 colon. Moreover, the growth is 90.8% in the test on SNB-75 CNS; 94.5% in the test with SNB-19 CNS; 90.3% with U251 CNS; 73.7% in the test with PC-3 prostate; 82.1% with SK-MEL-5 melanoma; 68.9% with UACC-62 melanoma. For the same compound, the growth in the test with LOX IMVI melanoma was 78.7%.

As for `O=C(CCCCCCNC(=O)C(O)(O)C(F)(F)F)Nc1ncc(-c2ccc(Br)cc2)s1`, the growth is 3.81% (active) in the test with DU-145 prostate; 11.8% with K-562 leukemia; 19.9% in the test on MALME-3M melanoma; 19.7% in the test with MDA-MB-231 breast; -52.8% (active) in the test with RXF 393 renal; 1.89% (active) in the test on SF-268 CNS. Also, the growth was -29.3% (active) with SF-295 CNS; 12.1% in the test on SF-539 CNS; 9.48% (active) in the test with UACC-257 melanoma; 8.94% (active) in the test on M14 melanoma; 3.85% (active) in the test with HCT-15 colon; 1.78% (active) in the test with HT29 colon. The growth is 35.9% with SNB-75 CNS; 2.52% (active) with SNB-19 CNS; -35.4% (active) in the test with U251 CNS; 10.5% in the test on PC-3 prostate; -70.3% (active) with SK-MEL-5 melanoma; -52.1% (active) with UACC-62 melanoma. Besides, the growth in the test with LOX IMVI melanoma was -89.7% (active).

For `C#C[C@]1(O)CC[C@H]2[C@@H]3CC=C4c5sc(Nc6cc(Cl)ccc6OC)nc5CC[C@]4(C)[C@H]3CC[C@@]21C`, the growth in the test with DU-145 prostate is 19.1%; with K-562 leukemia it was 4.32% (active); with MALME-3M melanoma, 12.1%; in the test on MDA-MB-231 breast, 43.6%; in the test with RXF 393 renal, -74.9% (active); in the test on SF-268 CNS, 24.6%. In addition, the growth is -62.4% (active) in the test with SF-295 CNS; -22.1% (active) with SF-539 CNS; -16.3% (active) in the test on UACC-257 melanoma; -51.7% (active) with M14 melanoma; 16.3% in the test on HCT-15 colon; 34.9% with HT29 colon. Moreover, the growth was -1.39% (active) in the test with SNB-75 CNS; 28.3% in the test on SNB-19 CNS; 15.3% in the test with U251 CNS; -9.76% (active) with PC-3 prostate; -43.9% (active) in the test with SK-MEL-5 melanoma; -3.92% (active) in the test with UACC-62 melanoma. Further, the growth in the test on LOX IMVI melanoma is -71.7% (active).

Regarding `COc1ccc(C(C)=C(c2ccc(OCCN3CCCCCC3)cc2)c2ccc(OCCN3CCCCCC3)cc2)cc1`, the growth with DU-145 prostate was 6.1% (active); in the test on K-562 leukemia, -32.5% (active); with MALME-3M melanoma, -86.9% (active); with MDA-MB-231 breast it was -60.5% (active); with RXF 393 renal, -82.4% (active); in the test on SF-268 CNS it was 4.71% (active). The growth is -86% (active) with SF-295 CNS; -88.4% (active) with SF-539 CNS; -65.5% (active) with UACC-257 melanoma; -89.5% (active) in the test with M14 melanoma; -82.1% (active) in the test with HCT-15 colon; -49.9% (active) in the test with HT29 colon. Besides, the growth in the test on SNB-75 CNS was -12% (active); in the test on SNB-19 CNS, -51.7% (active); in the test on U251 CNS, -77.9% (active); with PC-3 prostate, -54.6% (active); in the test with SK-MEL-5 melanoma, -92% (active); in the test on UACC-62 melanoma, -65.2% (active). Further, the growth in the test with LOX IMVI melanoma is -84% (active).

Turning to `O=c1c2ccccc2cc2n1CCN=C2c1ccccc1`, the growth with DU-145 prostate was 102%; in the test on K-562 leukemia, 103%; with MALME-3M melanoma, 102%; in the test on MDA-MB-231 breast it was 96.2%; in the test with RXF 393 renal, 96.2%; with SF-268 CNS, 97.2%. For the same compound, the growth in the test with SF-295 CNS is 103%; with SF-539 CNS, 98.6%; in the test on UACC-257 melanoma, 110%; in the test with M14 melanoma it was 103%; in the test on HCT-15 colon it was 96.6%; in the test with HT29 colon it was 104%. The growth in the test on SNB-75 CNS was 94.9%; in the test with SNB-19 CNS it was 94.8%; in the test with U251 CNS it was 97%; in the test on PC-3 prostate, 96.5%; in the test on SK-MEL-5 melanoma, 99.5%; in the test with UACC-62 melanoma, 96%. Moreover, the growth with LOX IMVI melanoma is 101%; in the test with SK-MEL-28 melanoma, 112%.

With `O=[N+]([O-])c1ccc(NC(=S)NNC(=S)Nc2ccc(F)cc2)cc1`, the growth in the test with DU-145 prostate is 105%; in the test on K-562 leukemia, 49.8%; in the test with MALME-3M melanoma it was 90.1%; with MDA-MB-231 breast, 92.4%; in the test on RXF 393 renal, 104%; in the test with SF-268 CNS, 95.1%. For the same compound, the growth was 82.3% in the test on SF-295 CNS; 94.9% in the test with SF-539 CNS; 97.8% with UACC-257 melanoma; 92.1% with M14 melanoma; 61.7% with HCT-15 colon; 98% in the test with HT29 colon. Moreover, the growth in the test with SNB-75 CNS is 103%; with SNB-19 CNS it was 94.4%; with U251 CNS, 90.5%; in the test with PC-3 prostate it was 76.5%; in the test on SK-MEL-5 melanoma it was 89.9%; in the test on UACC-62 melanoma, 58.8%. Besides, the growth in the test on LOX IMVI melanoma is 72.3%.

For `O=C(NNc1nc2cc(F)cc(F)c2n2cccc12)c1cccnn1`, the growth is 20.8% in the test with DU-145 prostate; 12.8% in the test on K-562 leukemia; 21.4% in the test on MALME-3M melanoma; 30.2% in the test with MDA-MB-231 breast; 22.3% with RXF 393 renal; 12% in the test on SF-268 CNS. The growth was 9.98% (active) in the test on SF-295 CNS; 3.8% (active) with SF-539 CNS; 3.33% (active) in the test on UACC-257 melanoma; 7.06% (active) in the test with M14 melanoma; 27.9% in the test on HCT-15 colon; 30.2% in the test on HT29 colon. Further, the growth in the test with SNB-75 CNS is 24.5%; in the test on SNB-19 CNS it was 21.6%; in the test on U251 CNS it was 15.3%; in the test on PC-3 prostate it was 30.7%; in the test with SK-MEL-5 melanoma it was -31.3% (active); in the test on UACC-62 melanoma, 9.53% (active). In addition, the growth in the test with LOX IMVI melanoma is 6.98% (active).
